Source: PubChem (National Center for Advancing Translational Sciences (NCATS))
Compounds with a hit are over-represented: about 21% of the library has one in this group of screens.
Pf growth 96h – P. falciparum growth inhibition at 96 hour, primary screen for plastid delayed-death inhibitors; P. falciparum luciferase reporter growth, 96 h; Potency, µM (highest dose often 28.7 µM), without a hit: at the highest dose activity change, negative = inhibition, usual class: inhibitors; 320,000 tested, 6.9% active; further: potency means the concentration at half of the fitted maximal effect; on the % scale 0 is the no-effect control and ±100 the full control effect
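Parasite growth measured via integrated firefly luciferase reporter in P. falciparum. Infected erythrocytes at 2% hematocrit, 0.05% parasitemia final were treated 96 hours at 37 C under 5% CO2, and luminescence was read.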
HCV inh – blocks hepatitis C virus | 340,000 tested, 3.4% active | Huh7.5.1 HCVcc-Cre infection, luciferase reporter, 44 h | Potency, µM (top dose mostly 41.8 µM), without a hit: top-dose activity change, negative = inhibition, usual class: inhibitors | AID 651820; further: potency means the concentration at half of the fitted maximal effect; on the % scale 0 is the no-effect control and ±100 the full control effect
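A cell-based infection assay in which seeded cells (1,000 per well) receive test compound after 4 h, are inoculated with HCVcc-Cre at approximately 0.5 moi, and are incubated 44 h before luminescence detection.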
Shiga inhibitor – Shiga toxin inhibition; AID 2315; Vero cells, Shiga toxin protein synthesis inhibition reporter; 290,000 tested, 9.2% active; inhibition, % at 38.7 µM; in the data active means inhibition mostly above about 28%, no sharp cut-off; inactive means mostly below about 43%; further: 0% is about no effect
HCMV inh – blocks human cytomegalovirus replication. HFF cells, HCMV-luciferase reporter, 72 h; hits give low values. 410,000 tested, 4.5% active. AID 1259415. activity change, negative = inhibition, % at 57.5 µM; in the data active means activity change below about -60%; inconclusive means no clear call, values can overlap the other calls; inactive means above about -39%; further: on the % scale 0 is the no-effect control and ±100 the full control effect
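Two compound doses tested in HFFs infected with HCMV-luciferase, MOI 1 PFU/cell, 72 h at 37C. Lysate luminescence read with OneGlo; data normalized against buffer-only and 10uM Salinomycin inhibitor controls.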
CHX counter – counter-screen hit for Shiga toxin inhibitors, cycloheximide; cell reporter, cycloheximide protein synthesis inhibition counterscreen; max response, %; 300,000 tested, 12% active; AID 2314; in the data active means max response mostly above about 13%, no sharp cut-off; inactive means mostly below about 14%; further: read at 38.3 µM for the half of the compounds with a filed dose; 0% is about no effect
Pf growth 48h – P. falciparum growth inhibition at 48 hours (one generation); Potency, µM (top dose mostly 28.7 µM), for inactives: top-dose activity change, negative = inhibition, most hits filed as inhibitors; P. falciparum luciferase growth in erythrocytes, 48 h; 310,000 tested, 5.9% active; further: potency means the concentration at half of the fitted maximal effect; on the % scale 0 is the no-effect control and ±100 the full control effect
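First compound was added to culture medium, then infected red cells at 0.1% parasitemia and 2% hematocrit (final). After incubation at 37 C under 5% CO2, luciferase detection reagent was dispensed and light output recorded.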
Numbers without * were called inactive; i = inactive; ? = inconclusive; . = no result given; + = active, no number; [ ] = another dose, or the depositor's remark. Unless noted, the call rests on the fitted dose curve; in most records, active means well fitted inhibition curve with a large enough effect; inconclusive means small, poorly fitted or top-dose-only effect, or another doubt; inactive means no such curve, though single readings can be large or run the other way.

SMILES | Pf growth 96h | HCV inh | Shiga inhibitor | HCMV inh | CHX counter | Pf growth 48h
COC(=O)c1ccc(COc2ccc(C)c(C)c2)o1 | -20% | 3% | 98* | 94 | 27* | -16%[0.00184 µM]
COc1ccc(CCNC(=O)c2nonc2N)cc1OC | 4.1µM* | 3% | -4 | 50 | -1 | -1%
Cc1c(NC(=O)C(C)Oc2cccc(F)c2)c(=O)n(-c2ccccc2)n1C (stereo unspecified) | . | 7% | . | -13 | . | .
COC(=O)c1cc(OC)c(OC)cc1NC(=S)Nc1cc(Cl)ccc1OC | ? | -18% | -19 | -32 | 2 | -8%
COCCn1c(-c2cccs2)nc2nc3ccccc3nc21 | -19% | 2% | 20 | -1 | 13* | ?
Cc1cc(C(=O)COC(=O)C2CCN(C(=O)c3ccc(Cl)cc3)CC2)c(C)n1CC1CCCO1 (stereo unspecified) | -18% | -2% | 100* | -6 | 66* | -4%
CC1CN(C(=O)N2CCC(C(=O)NCc3cccs3)CC2)c2cc(Cl)ccc2O1 (stereo unspecified) | . | . | . | -11 | . | .
Cc1nc(CC(=O)Nc2nc(C(C)(C)C)cs2)cs1 | 2% | -8% | 88* | -18 | 17 | 3%
CCn1cc(/C=C(\NC(=O)c2ccccc2OC)C(=O)NCCCN2CCOCC2)c2ccccc21 | 9.3µM* | 5% | -5 | -23 | 8 | ?
Cc1cccc(-n2ncc3c(NC4CCCC4)ncnc32)c1 | . | . | . | 93 | . | .
COc1cc(C(=S)N2CCCC2)cc(OC)c1OC | 139% | 14% | 15 | 27 | -1 | 32%[1.15 µM]
Cn1nnnc1P(=O)(c1ccccc1)c1ccccc1 | 10µM* | 6% | -12 | 12 | 2 | -13%
CC(=O)c1ccc(N2CCN(CC(O)COC(c3ccccc3)c3ccccc3)CC2)cc1 (stereo unspecified) | -7% | 4µM* | -4 | 12 | -6 | ?
CCCC(=O)Nc1ccc(Cl)c(NC(=O)CC)c1 | -24% | -13% | 30 | 2 | -3 | 15%
CCOc1ccc(-c2csc(-c3nc(-c4ccc(Br)s4)cs3)n2)cc1 | . | . | . | 11 | . | .
CC1Oc2ccccc2N(CC(=O)Nc2ccc(F)cc2)C1=O (stereo unspecified) | -21% | 15% | -4 | -6 | 0 | -18%
CC(C)c1ccc(S(=O)(=O)N2CCN(C(=O)c3cc(-c4ccccc4)n[nH]3)CC2)cc1 | 16% | 10% | 7 | -6 | -2 | ?
CC(C)C(=O)Nc1ccc(-c2nc3cccnc3o2)cc1 | 1% | ? | + | 32 | 33* | 75%
O=C(CSc1nnc(NC2CCCCC2)s1)N1CCOCC1 | -7% | 9% | . | 86 | . | 16%
CCOc1nc(-c2ccc(C)cc2)ccc1-c1noc(COC)n1 | 0% | 10µM* | 31 | 30 | 5 | ?
C[C@H](CO)NC(=O)[C@@H]1C[C@H]1[C@@H](NP(=O)(c1ccccc1)c1ccccc1)c1ccccc1 | -13% | 17% | -4 | 22 | -3 | -8%
O=c1c2cn(Cc3ccc(F)cc3)c3ccc(F)cc3c-2nn1Cc1ccc(F)cc1 | 2% | -4% | 4 | 33 | -3 | 6%
CCOC(=O)C(=O)Nc1cccc(C(=O)OCC)c1 | 36% | 15% | -3 | -5 | -1 | ?
Cc1cc(NC(=O)CN2CCC(O)CC2)nc2c1c(=O)oc1ccccc12 | . | . | . | 2 | . | .
N=c1sccn1CC(=O)Nc1ccc(SC(F)F)cc1 | -12% | ? | 11 | 16 | 9 | ?
SMILES | Pf growth 96h | HCV inh | Shiga inhibitor | HCMV inh | CHX counter | Pf growth 48h
CCOC(=O)c1ccc(NC(=O)c2ccccc2[N+](=O)[O-])cc1 | 9% | ? | 58* | 22 | 42* | 46%
O=Cc1ccccc1-c1cn(CN2C(=O)c3ccccc3C2=O)nn1 | -2% | 5% | -11 | 4 | -4 | 39%
C=COC(=O)CSc1nc(-c2cccs2)ccc1C#N | 28% | 3% | 38 | 40 | 31* | 54%
O=c1[nH]c(CSc2ccccn2)nc2c1cnn2-c1ccccc1 | 39% | ? | 31* | -22 | 15 | 25%
O=C(C1CCCN(c2ncnc3c2nc2n3CCCCC2)C1)N1CCN(c2ccc(Cl)cc2)CC1 (stereo unspecified) | -15% | ? | -4 | -83* | -2 | 12µM*
CS(=O)(=O)c1ccc2nc(NC(=O)c3ccc(NS(=O)(=O)c4cccc([N+](=O)[O-])c4)cc3)sc2c1 | ? | -8% | -5 | 0 | -4 | ?
C/C=C/C=[N+](\[O-])C(C)/C(=N/O)c1ccc(F)cc1 (stereo unspecified) | -13% | 13% | -12 | -75* | -3 | 6%
CC1CCc2c(sc(/N=C/N(C)C)c2C#N)C1 (stereo unspecified) | 133% | ? | 60* | -3 | 37* | 115%
CC1CCN(Cc2c(C(=O)N/N=C/c3ccc(C(C)C)cc3)nnn2-c2nonc2N)CC1 | 1.7µM* | -1% | -7 | -4 | -1 | ?
O=C(COC(=O)c1ccc2c(c1)C(=O)N(CCc1ccccc1)C2=O)Nc1ccc(OC(F)F)cc1 | 10% | 8% | 32 | 10 | 6 | 2%
COc1ccc(/C=C(\C#N)C(=O)Nc2cc(S(=O)(=O)N3CCCCC3)ccc2N2CCCCC2)cc1 | 8.3µM* | 1% | -2 | -13 | -2 | ?
Clc1ccc(C2=Nn3c(Cn4nnc5ccccc54)nnc3SC2)cc1 | -5% | 0% | -8 | 157 | 1 | ?
N#Cc1ccc(NC(=O)Cn2cnc(S(=O)(=O)N3CCCCC3)c2)cc1 | ? | 3% | -6 | -15 | -3 | 10%
Cc1ccc2[nH]c(=O)c(CN(C(=O)c3cccc([N+](=O)[O-])c3)C(C)C)cc2c1 | 0% | ? | 25 | 13 | -2 | 10%
O=C(CNCCC1=CCCCC1)Nc1ccccc1N1CCCCC1 | 12% | ? | -8 | 7 | -5 | 13µM*
CNC(=O)c1cc(C(=O)c2ccc(Cl)cc2)c(Br)[nH]1 | 30% | 7% | -12 | 38 | -2 | 1%
O=C(C1CCCN(c2ncnc3c2nc2n3CCCCC2)C1)N1CCCCC1 (stereo unspecified) | 52% | -4% | -7 | -29 | 15 | ?
Cc1cc(F)ccc1S(=O)(=O)Nc1ccc2oc3c(c2c1)CC(C)CC3 (stereo unspecified) | . | . | . | -18 | . | .
COc1cc(C(=O)OCC(=O)c2cc(C)n(CC3CCCO3)c2C)cc(OC)c1C (stereo unspecified) | -8% | ? | . | 16 | . | ?
Nc1c(C(=O)Nc2ccc(Cl)c(C(F)(F)F)c2)sc2nc3c(cc12)N1CCC3CC1 | . | . | . | -93* | . | .
COc1ccc(C(=O)N(Cc2ccccc2)c2cccc(C)c2)cc1S(=O)(=O)N1CCOCC1 | 5.2µM* | -13% | . | 0 | . | 10µM*
C=CCn1c(SCC(=O)c2ccc(CNC(C)=O)o2)nc2ccccc2c1=O | 15µM* | -10% | -3 | -14 | 1 | .
